Bioassay records: PubChem, National Center for Advancing Translational Sciences (NCATS)
DRD3 antagonist: D3 dopamine receptor (human) antagonism; 2.5% of 360,000 active; max response, negative = inhibition, %; P35462; D3R cells, DiscoveRx beta-arrestin luminescence, antagonist mode; hits give low values; in the data active = max response below about -50%; inconclusive = no clear call, values can overlap the other calls; also: % is scaled to controls: 0 for no effect and ±100 for the full control effect
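Cells plated overnight at 1500 cells/well, then exposed to library compounds with dopamine controls for 90 minutes at 37 degrees C. DiscoveRx reagent added for 30–60 minutes at room temperature; luminescence read, quantitative HTS format.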
ClpP mod: qHTS Assay for Activators of ClpP; purified B. subtilis ClpP, FRET peptide cleavage, 20 min; Potency, µM (top dose mostly 57.5 µM), inactives show top-dose activity change, negative = active; AID 651965, 2013; 1.9% of 340,000 active; active = well fitted falling curve with a large enough effect; inconclusive = small, poorly fitted or top-dose-only effect; inactive = no such curve, though single readings can be large or run the other way; also: potency is read from the fitted curve at half-maximal effect; the source files actives as falling curves though it sought activators and does not explain the sign; nearly all actives have a fitted effect of over 65% in size
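Purified B. subtilis ClpP, 10 microg/mL final in Tris/HCl pH8 with KCl, BSA, glycerol and Tween-20, cleaved an Abz/nitrotyrosine-quenched decapeptide. Fluorescence (ex 320, em 430) was read at 0 and 20 min at room temperature. Delta was normalized to 5.8 microM ADEP and DMSO/no-enzyme controls.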
IL1B secr inh: inhibitors of inflammasome signaling (IL-1 beta secretion); THP-1 LPS/ATP IL-1B secretion, AlphaLISA, 16 h; hits give low values; activity change, % at 57.5 µM; 4.7% of 360,000 active; in the data active = activity change below about -50%; inconclusive = mostly about -30% to -49%; also: % is scaled to controls: 0 for no effect and ±100 for the full control effect
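THP-1 cells pretreated 1 hr with compounds (up to 57.5 uM final), then stimulated with LPS (250 ng/mL final) plus ATP (1.25 mM final); secreted IL-1B measured by AlphaLISA after 16 hr, decreased signal indicating inhibition.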
TDP1 cell CPT: growth inhibition of DT40 Tdp1-/-;hTDP1 cells with camptothecin (screen for TDP1 inhibitors); chicken DT40 Tdp1-/-;hTDP1 cells + 20 nM CPT, ATP luminescence, 48 h; AID 686979; 12% of 420,000 active; Potency, µM (highest dose often 46.2 µM), for the others: at the highest dose activity change, negative = growth inhibition, hits mostly inhibitors; also: potency is read from the fitted curve at half-maximal effect; % is scaled to controls: 0 for no effect and ±100 for the full control effect; nearly all actives have a fitted effect of over 55% in size
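Chicken DT40 Tdp1-/- cells complemented with human TDP1, 400 cells/well, exposed to compounds plus 20 nM camptothecin for at least 48 h at 37 C; viability read as ATP content by CellTiter-Glo luminescence.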
DT40 TDP1 no CPT: qHTS for Inhibitors of human tyrosyl-DNA phosphodiesterase 1 (TDP1): qHTS in cells in absence of CPT. DT40 Tdp1-/- hTDP1 cells, no CPT, ATP luminescence, 48 h. Potency, µM (top dose mostly 46.2 µM), for inactives: top-dose activity change, negative = growth inhibition, most hits filed as inhibitors. 15% of 420,000 active. AID 686978, 2013; also: potency is read from the fitted curve at half-maximal effect; % is scaled to controls: 0 for no effect and ±100 for the full control effect; nearly all actives have a fitted effect of over 55% in size
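No-CPT arm: Tdp1-/-;hTDP1 DT40 cells (400/well) plus compounds, incubated ≥48 hr at 37 °C. Readout CellTiter-Glo luminescence.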
D3 ag: activates the human D3 dopamine receptor; P35462; D3R DiscoveRx beta-arrestin cells, luminescence, 90 min; max activation, %; 0.58% of 410,000 active; in the data active = max activation above about 30%; also: 0% is about no effect
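Cells at 1500/well, incubated overnight, then treated with pinned compounds (dopamine as control) for 90 min at 37 degrees C. DiscoveRx reagent added for 30 - 60 minutes at room temperature; luminescence read.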
* hit, by the source's call; i = inactive; ? = inconclusive; . = no result given; ! = not active in a repeat; [ ] = dose if it differs, or a comment. In the library only some 21% were active in any assay of this set; here they are far more common. Unless noted, calls follow the shape of the dose curve; as a rule, active = well fitted inhibition curve with a large enough effect; inconclusive = small, poorly fitted or top-dose-only effect; inactive = flat fitted curve, though single readings scatter.

SMILES	DRD3 antagonist	ClpP mod	IL1B secr inh	TDP1 cell CPT	DT40 TDP1 no CPT	D3 ag
O=C(NCCc1ccccc1)C1CCCN(C(=O)Nc2ccc(F)cc2)C1 (stereo not drawn)	-19	.	-3	6.5µM*	6.5µM*	-7
C#CCN(C[C@@H]1[C@@H](OC(=O)NCc2ccccc2F)[C@@H](OC(=O)NCc2ccccc2F)Cn2c(=O)ccc(=O)n21)S(=O)(=O)c1ccc(C)cc1	-27	0%	-111*	4.1µM*	2.6µM*	-17
COC(=O)N1CCC2(CCCN(Cc3ccccc3)C2)CC1	.	.	.	19%	-12%	.
CCN(CC)CC(=O)Nc1cc(N(C)C)nc2ccccc12	2	.	.	4%	-28%	-10
CCC(C)(C)C(=O)O[C@H]1C[C@@H](C)C=C2C=C[C@H](C)[C@H](CC[C@@H]3C[C@@H](O)CC(=O)O3)[C@H]21	-12	1%	9	3%[21.1 µM]	21µM*!	-20
Cc1c(C(=O)NC(C)(C)CO)sc2ncnc(NCCN(C)C)c12	.	.	.	12%[9.04 µM]	-10%	.
COc1cccc(NS(=O)(=O)c2ccc3[nH]cc(C(=O)NCCc4ccc(C)cc4)c(=O)c3c2)c1	.	-5%	.	15µM*	16µM*	-1
O=C(CCC(=O)N1CCN(c2ccccc2F)CC1)c1ccc(Cl)s1	-6	0%	12	-30%	?	-6
O=c1cc(CO)oc(C(Nc2ccccn2)c2cccc(F)c2)c1O (stereo not drawn)	?	0%	-1	3%	-6%	1
CCOC(=O)c1sc2nc(OCc3cccnc3)cc(C)c2c1N	34	5%	-50*	?	?	5
O=C(NCCNC1CCC(c2ccccc2)CC1)c1cccs1 (stereo not drawn)	-54*	.	-72*	?	?	-11
CCN1C[C@@H]2[C@@H]3C(=O)N(Cc4ccccc4)C(=O)[C@@H]3[C@](CC)(C1=O)N2C(=O)c1ccc(Cl)c(Cl)c1	3	2%	-14	16µM*	26µM*	-14
CC1CCN(CCCCOc2ccc([N+](=O)[O-])cc2)CC1	-29	1%	-11	16%	-22%	-36
COc1ccccc1NC(CC(=O)c1ccccc1)C(=O)OCC(=O)c1ccc(Br)cc1 (stereo not drawn)	10	-1%	5	?	?	3
CNC(=O)C1CC(=O)N(CCCc2ccccc2)C(=Nc2ccccc2)S1 (stereo not drawn)	-2	-4%	0	-21%	-27%	-5
COc1cc(CNC(C)C)ccc1OCC(=O)Nc1cccc2ccccc12	5	8%	-20	26µM*	18µM*	-22
O=C(NCC(c1cccnc1)N1CCN(Cc2ccccc2)CC1)C(=O)Nc1ccc(F)cc1 (stereo not drawn)	.	0%	.	18µM*	23µM*	-18
O=C(NNC(=O)c1ccccc1F)c1ccc(NS(=O)(=O)c2ccc(F)cc2)cc1	-2	2%	14	-16%	1%	-1
COc1cc(O)c(C(CCN2CCN(c3ccccc3)CC2)c2ccc(N(C)C)cc2)c(OC)c1 (stereo not drawn)	0	-4%	?	13µM*	21µM*	-67
CC(=O)Nc1cc(C(=O)Nc2ccc3c(c2)N(C)C(=O)c2ccccc2S3)ccc1C	.	0%	.	1.6µM*	0.92µM*	-1
COC(=O)[C@]1(Cc2ccccc2)N[C@H](CN(C)S(=O)(=O)c2ccc(C(C)(C)C)cc2)[C@@H]2C(=O)N(C)C(=O)[C@@H]21	11	2%	-25	18µM*	?	-7
COc1ccc(C(=O)c2[nH]c(N)c(C(=O)NCCc3c[nH]c4ccccc34)c2-c2ccc(OC)c(OC)c2)cc1	43	-3%	?	16µM*	8.2µM*	7
Cc1ccc(-c2csc(-c3cc4c([nH]c3=O)CC(c3ccccc3)CC4=O)n2)cc1 (stereo not drawn)	.	-8%	.	1.5µM*	1.3µM*	-14
Cc1ccc(SCC(=O)Nc2cc(C)on2)cc1	-2	-1%	26	?	-2%	4
O=C(Nc1ccc(Cl)c(S(=O)(=O)N2CCCCC2)c1)c1cccnc1	-7	-1%	0	18µM*	?	-4
SMILES	DRD3 antagonist	ClpP mod	IL1B secr inh	TDP1 cell CPT	DT40 TDP1 no CPT	D3 ag
COc1ccc(C(=O)N2CCc3cc(OC)c(OC)cc3C2COc2ccc3c(C)cc(=O)oc3c2)c(OC)c1 (stereo not drawn)	.	-1%	.	2%	-21%	1
O=C(CN1C(=O)C2(SCC(=O)N2c2ccccc2)c2ccccc21)NCCc1ccccc1 (stereo not drawn)	.	1%	.	.	.	-18
CS(=O)(=O)c1ccc(Nc2nc(C(N)Cc3ccccc3)cs2)cc1 (stereo not drawn)	1	-14%	0	?	21µM*	-5
CCOc1ccc2oc(C(=O)NC3CC(C)(C)NC(C)(C)C3)c(C)c2c1	-3	4%	-12	?	?	0
CCn1c(SCC(=O)Nc2nc3ccc(C)cc3s2)nc2c(c1=O)SC(C)C2 (stereo not drawn)	35	-2%	-83*	16µM*	10µM*	10
O=C(O)c1nn(CCOc2ccc(Br)cc2)c(=O)c2ccccc12	7	.	30	-2%	1%	12
O=C(CCc1nnc2n(Cc3ccccc3Cl)c(=O)c3ccccc3n12)Nc1ccc(F)cc1	.	-6%	.	5.8µM*	5.2µM*	0
Cn1c(=O)n(C)c2cc(NS(=O)(=O)c3ccc(F)cc3)c(NCc3ccccc3)cc21	.	5%	.	9.2µM*	15µM*	2
O=c1c2ccccc2nc(COc2ccccc2)n1/N=C/c1cn[nH]c1-c1ccccc1	-4	-1%	-9	21µM*	16µM*	3
Oc1c(C(Nc2ccccn2)c2ccccc2F)ccc2cccnc12 (stereo not drawn)	.	1%	.	?	16µM*	19
COc1ccc(OC)c(NC(=O)C2CCCN(S(=O)(=O)c3cccc4cccnc34)C2)c1 (stereo not drawn)	17	-1%	?	?	13µM*	6
COCCCNC(=O)c1cn(C)c(=O)c2c1c1ccccc1n2C	21	.	39	4%	-7%	-6
CCOC(=O)C1CCN(Cc2nnc(-c3ccccc3C)o2)CC1	2	-3%	48	-15%	2%	13
Cc1ccc(C(C)C)c(OCc2ccc(C(=O)Nc3ccc(S(N)(=O)=O)cc3C)o2)c1	.	-12%	.	?	?	5
CCOC(=O)c1cc(-c2cccc(O)c2)oc1C	5	-2%	24	?	?	2
S=c1ccss1	.	.	.	-13%	?	.
Cc1ccccc1Cn1c(CCCNC(=O)C2CCCCC2)nc2ccccc21	.	0%	.	18µM*	15µM*	-18
COC(=O)c1ccc(CC2(C)C(=O)Nc3ccc(-c4cccc(C(F)(F)F)c4)cc32)o1 (stereo not drawn)	-10	-3%	-24	?	16µM*	0
O=C(Cn1nc(Br)nc1Br)c1ccccc1	4	-2%	-11	1%	-4%	-17
CCN(CCCNC(=O)CN1C(=O)COc2ccc(S(=O)(=O)N3CCC(C)CC3)cc21)Cc1ccccc1	-74*	-10%	.	?	-21%	-18
